# Measurements published in article PMC7862700, “An all-to-all approach to the identification of sequence-specific readers for epigenetic DNA modifications on cytosine”.
# Experiments:
# Experiment in all cases: DAPPL (digital affinity profiling via proximity ligation, sequencing); 10 mM Tris-HCl pH 7.5, 50 mM NaCl, 1 mM DTT, 4% glycerol, room temperature, 30 min; GST-TFs on glutathione beads, 16-mer random dsDNA library, 0.1% formaldehyde crosslink after washing; high values mean tight binding
# FLI1 = biological target: T1, FLI1 (Homo sapiens, UniProt Q01543 1-452); details: protein: recombinant; tags: N-terminal GST; dsDNA, one strand shown
# T1 sequence: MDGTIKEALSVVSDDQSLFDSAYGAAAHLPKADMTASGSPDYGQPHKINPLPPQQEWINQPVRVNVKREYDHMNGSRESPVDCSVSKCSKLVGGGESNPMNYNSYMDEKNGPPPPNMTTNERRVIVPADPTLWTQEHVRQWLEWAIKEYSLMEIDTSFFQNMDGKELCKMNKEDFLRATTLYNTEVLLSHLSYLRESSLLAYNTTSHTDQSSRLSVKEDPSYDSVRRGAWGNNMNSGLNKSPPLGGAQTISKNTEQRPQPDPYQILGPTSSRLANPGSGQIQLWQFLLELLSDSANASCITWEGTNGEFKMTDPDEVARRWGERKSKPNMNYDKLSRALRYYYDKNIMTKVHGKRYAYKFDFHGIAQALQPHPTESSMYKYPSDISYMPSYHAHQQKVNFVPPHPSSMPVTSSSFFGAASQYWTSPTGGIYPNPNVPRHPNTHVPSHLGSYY
# In short: (§1)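 Human transcription factors were made in yeast as GST fusions, captured on glutathione beads and barcoded with DNA. With a tag-only sample included, the pool was incubated with 200 nmole of a random double-stranded 16-mer DNA library in Tris/NaCl/DTT/glycerol buffer at room temperature for 30 min, then crosslinked with 0.1% formaldehyde after washing, ligated by proximity, amplified and sequenced. For binding signal, each hexamer's read frequency for a factor is divided by its frequency for the tag-only sample.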
# ELK1 = biological target: T2, ELK1 (Homo sapiens, UniProt P19419 1-428); details: protein: recombinant; tags: N-terminal GST; dsDNA, one strand shown
# T2 sequence: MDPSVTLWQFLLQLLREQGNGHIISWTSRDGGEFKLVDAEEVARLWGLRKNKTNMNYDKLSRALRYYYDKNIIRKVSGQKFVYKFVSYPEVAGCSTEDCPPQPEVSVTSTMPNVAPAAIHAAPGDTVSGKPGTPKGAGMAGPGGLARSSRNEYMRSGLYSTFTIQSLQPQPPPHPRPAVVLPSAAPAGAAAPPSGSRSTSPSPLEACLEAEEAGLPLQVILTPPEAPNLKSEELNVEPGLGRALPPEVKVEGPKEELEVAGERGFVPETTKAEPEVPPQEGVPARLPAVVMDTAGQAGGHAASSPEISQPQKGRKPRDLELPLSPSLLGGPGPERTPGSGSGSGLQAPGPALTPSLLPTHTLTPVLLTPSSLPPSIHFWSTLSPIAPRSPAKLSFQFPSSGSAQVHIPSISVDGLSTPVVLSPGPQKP
# In short: as §1
# GABPA = biological target: T3, GABPA (Homo sapiens, UniProt Q06546 1-454); details: protein: recombinant; tags: N-terminal GST; dsDNA, one strand shown
# T3 sequence: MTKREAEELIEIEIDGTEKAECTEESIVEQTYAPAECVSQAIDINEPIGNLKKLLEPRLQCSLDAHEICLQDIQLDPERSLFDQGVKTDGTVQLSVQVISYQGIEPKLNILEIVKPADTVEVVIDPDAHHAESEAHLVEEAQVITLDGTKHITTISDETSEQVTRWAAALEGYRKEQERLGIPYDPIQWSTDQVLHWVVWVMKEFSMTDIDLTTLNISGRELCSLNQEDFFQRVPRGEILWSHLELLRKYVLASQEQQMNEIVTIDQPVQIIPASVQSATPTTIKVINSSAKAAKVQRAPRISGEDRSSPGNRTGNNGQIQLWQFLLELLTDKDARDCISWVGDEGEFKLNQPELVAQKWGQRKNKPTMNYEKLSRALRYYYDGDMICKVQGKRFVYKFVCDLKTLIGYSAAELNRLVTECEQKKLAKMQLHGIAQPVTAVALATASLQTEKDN
# In short: as §1
# ERG = biological target: T4, ERG (Homo sapiens, UniProt P11308 1-479); details: protein: recombinant; tags: N-terminal GST; dsDNA, one strand shown
# T4 sequence: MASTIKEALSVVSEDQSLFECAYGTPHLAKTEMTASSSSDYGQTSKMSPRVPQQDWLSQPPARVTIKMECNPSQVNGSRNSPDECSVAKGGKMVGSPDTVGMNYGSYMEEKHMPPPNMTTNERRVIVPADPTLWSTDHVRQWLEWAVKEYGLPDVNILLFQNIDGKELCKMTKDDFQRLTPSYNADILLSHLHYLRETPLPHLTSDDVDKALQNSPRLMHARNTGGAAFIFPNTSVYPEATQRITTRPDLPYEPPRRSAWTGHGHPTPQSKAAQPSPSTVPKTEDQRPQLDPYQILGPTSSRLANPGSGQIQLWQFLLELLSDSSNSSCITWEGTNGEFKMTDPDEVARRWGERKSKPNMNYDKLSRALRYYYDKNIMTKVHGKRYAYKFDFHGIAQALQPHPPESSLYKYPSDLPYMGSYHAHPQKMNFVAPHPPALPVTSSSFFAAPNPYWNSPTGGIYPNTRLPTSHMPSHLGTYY
# In short: as §1
# ELF1 = ELF1 (Homo sapiens, UniProt P32519 1-619); details: protein: recombinant; tags: N-terminal GST; dsDNA, one strand shown
# In short: as §1
# EHF = biological target: T5, EHF (Homo sapiens, UniProt Q9NZC4 1-300); details: protein: recombinant; tags: N-terminal GST; dsDNA, one strand shown
# T5 sequence: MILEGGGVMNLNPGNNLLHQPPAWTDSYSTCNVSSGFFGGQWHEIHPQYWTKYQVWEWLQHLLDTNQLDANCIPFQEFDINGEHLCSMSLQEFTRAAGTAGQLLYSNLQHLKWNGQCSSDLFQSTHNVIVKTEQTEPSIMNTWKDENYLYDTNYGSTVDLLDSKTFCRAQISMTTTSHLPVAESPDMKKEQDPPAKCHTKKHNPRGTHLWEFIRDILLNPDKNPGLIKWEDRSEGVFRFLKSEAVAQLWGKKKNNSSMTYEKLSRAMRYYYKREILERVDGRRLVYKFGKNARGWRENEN
# In short: as §1
# SPI1 = SPI1 (Homo sapiens, UniProt P17947 1-270); details: protein: recombinant; tags: N-terminal GST; dsDNA, one strand shown
# In short: as §1
# SPIB = SPIB (Homo sapiens, UniProt Q01892 1-262); details: protein: recombinant; tags: N-terminal GST; dsDNA, one strand shown
# In short: as §1
# FEV = biological target: T6, FEV (Homo sapiens, UniProt Q99581 1-238); details: protein: recombinant; tags: N-terminal GST; dsDNA, one strand shown
# T6 sequence: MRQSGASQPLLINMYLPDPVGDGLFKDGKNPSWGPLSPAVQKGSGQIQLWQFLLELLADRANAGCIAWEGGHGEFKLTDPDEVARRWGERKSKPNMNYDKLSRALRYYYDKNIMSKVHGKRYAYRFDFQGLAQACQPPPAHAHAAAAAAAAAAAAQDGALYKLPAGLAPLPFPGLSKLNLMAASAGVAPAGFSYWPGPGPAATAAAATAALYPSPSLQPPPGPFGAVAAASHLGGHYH
# In short: as §1
# ETV5 = ETV5 (Homo sapiens, UniProt P41161 1-510); details: protein: recombinant; tags: N-terminal GST; dsDNA, one strand shown
# In short: as §1
# HSF1 = HSF1 (Homo sapiens, UniProt Q00613 1-529); details: protein: recombinant; tags: N-terminal GST; chain copies: 3; dsDNA, one strand shown
# In short: as §1
# SPIC = biological target: T7, SPIC (Homo sapiens, UniProt Q8N5J4 1-248); details: protein: recombinant; tags: N-terminal GST; dsDNA, one strand shown
# T7 sequence: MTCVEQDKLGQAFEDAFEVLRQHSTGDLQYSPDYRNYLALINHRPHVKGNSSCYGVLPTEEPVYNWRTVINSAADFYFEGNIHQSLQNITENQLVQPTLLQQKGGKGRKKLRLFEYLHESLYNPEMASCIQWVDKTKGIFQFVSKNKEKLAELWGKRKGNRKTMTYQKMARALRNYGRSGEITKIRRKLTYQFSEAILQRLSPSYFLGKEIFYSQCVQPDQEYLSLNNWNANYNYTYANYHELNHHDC
# In short: as §1
# ELF4 = ELF4 (Homo sapiens, UniProt Q99607 1-663); details: protein: recombinant; tags: N-terminal GST; dsDNA, one strand shown
# In short: as §1
# ELK4 = biological target: T8, ELK4 (Homo sapiens, UniProt P28324-2 1-405); details: protein: recombinant; tags: N-terminal GST; dsDNA, one strand shown
# T8 sequence: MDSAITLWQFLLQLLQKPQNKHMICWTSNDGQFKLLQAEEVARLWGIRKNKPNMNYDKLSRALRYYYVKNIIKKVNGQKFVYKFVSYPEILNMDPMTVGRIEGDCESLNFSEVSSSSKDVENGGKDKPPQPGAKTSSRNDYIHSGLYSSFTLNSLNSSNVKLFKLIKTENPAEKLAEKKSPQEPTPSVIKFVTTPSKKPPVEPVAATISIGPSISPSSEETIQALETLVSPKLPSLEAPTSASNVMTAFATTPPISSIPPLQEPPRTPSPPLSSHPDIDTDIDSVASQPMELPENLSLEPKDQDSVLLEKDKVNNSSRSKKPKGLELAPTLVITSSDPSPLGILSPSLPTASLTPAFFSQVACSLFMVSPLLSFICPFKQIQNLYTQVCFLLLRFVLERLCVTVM
# In short: as §1
# ETV2 = biological target: T9, ETV2 (Homo sapiens, UniProt O00321 1-342); details: protein: recombinant; tags: N-terminal GST; dsDNA, one strand shown
# T9 sequence: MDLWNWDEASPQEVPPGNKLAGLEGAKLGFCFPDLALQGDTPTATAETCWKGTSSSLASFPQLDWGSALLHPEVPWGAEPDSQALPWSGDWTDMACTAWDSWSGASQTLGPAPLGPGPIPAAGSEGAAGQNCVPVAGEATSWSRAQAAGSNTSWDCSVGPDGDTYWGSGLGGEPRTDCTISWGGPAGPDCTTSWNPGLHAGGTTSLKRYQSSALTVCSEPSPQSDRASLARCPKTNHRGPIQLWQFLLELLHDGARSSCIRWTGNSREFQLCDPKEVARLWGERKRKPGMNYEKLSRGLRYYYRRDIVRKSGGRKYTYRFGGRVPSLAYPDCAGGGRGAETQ
# In short: as §1
# ELF3 = biological target: T10, ELF3 (Homo sapiens, UniProt P78545 1-371); details: protein: recombinant; tags: N-terminal GST; dsDNA, one strand shown
# T10 sequence: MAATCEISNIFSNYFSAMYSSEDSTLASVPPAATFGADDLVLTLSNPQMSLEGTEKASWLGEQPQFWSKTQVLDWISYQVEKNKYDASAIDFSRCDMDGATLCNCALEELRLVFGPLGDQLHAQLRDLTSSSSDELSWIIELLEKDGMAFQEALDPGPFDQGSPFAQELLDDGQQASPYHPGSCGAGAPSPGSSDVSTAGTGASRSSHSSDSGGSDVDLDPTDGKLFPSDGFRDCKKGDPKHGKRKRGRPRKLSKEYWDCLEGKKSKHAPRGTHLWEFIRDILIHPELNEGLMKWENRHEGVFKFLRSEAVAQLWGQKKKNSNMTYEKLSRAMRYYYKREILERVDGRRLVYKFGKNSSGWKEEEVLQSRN
# In short: as §1
# CRX = CRX (Homo sapiens, UniProt O43186 1-299); details: protein: recombinant; tags: N-terminal GST; dsDNA, one strand shown
# In short: as §1
# ETV1 = ETV1 (Homo sapiens, UniProt P50549 1-477); details: protein: recombinant; tags: N-terminal GST; dsDNA, one strand shown
# In short: as §1
# ELF4, sequence (Q99607 whole entry): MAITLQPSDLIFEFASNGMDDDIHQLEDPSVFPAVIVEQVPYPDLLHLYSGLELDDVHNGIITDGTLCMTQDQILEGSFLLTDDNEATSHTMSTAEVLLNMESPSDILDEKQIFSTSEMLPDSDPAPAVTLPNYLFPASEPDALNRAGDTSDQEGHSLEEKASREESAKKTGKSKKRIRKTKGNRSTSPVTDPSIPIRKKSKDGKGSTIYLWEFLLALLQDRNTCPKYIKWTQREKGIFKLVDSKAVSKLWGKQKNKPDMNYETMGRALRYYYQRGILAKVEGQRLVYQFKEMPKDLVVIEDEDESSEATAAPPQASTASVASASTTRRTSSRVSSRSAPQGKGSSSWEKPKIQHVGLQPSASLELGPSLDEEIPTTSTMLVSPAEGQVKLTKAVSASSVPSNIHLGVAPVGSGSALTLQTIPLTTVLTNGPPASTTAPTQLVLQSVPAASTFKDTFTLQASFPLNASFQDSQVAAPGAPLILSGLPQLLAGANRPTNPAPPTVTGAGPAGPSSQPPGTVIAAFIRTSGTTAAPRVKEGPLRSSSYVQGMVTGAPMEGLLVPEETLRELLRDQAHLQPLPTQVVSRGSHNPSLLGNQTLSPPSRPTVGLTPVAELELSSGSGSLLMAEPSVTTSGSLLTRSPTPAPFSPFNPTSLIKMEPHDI
# SPIB, sequence (Q01892 whole entry): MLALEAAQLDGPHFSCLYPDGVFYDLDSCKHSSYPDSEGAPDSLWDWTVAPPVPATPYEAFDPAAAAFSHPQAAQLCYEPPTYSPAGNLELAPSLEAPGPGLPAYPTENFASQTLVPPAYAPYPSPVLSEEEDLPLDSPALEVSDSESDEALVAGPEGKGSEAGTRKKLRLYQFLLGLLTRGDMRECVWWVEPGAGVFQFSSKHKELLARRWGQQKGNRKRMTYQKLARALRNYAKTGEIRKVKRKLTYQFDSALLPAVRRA
# ETV5, sequence (P41161 whole entry): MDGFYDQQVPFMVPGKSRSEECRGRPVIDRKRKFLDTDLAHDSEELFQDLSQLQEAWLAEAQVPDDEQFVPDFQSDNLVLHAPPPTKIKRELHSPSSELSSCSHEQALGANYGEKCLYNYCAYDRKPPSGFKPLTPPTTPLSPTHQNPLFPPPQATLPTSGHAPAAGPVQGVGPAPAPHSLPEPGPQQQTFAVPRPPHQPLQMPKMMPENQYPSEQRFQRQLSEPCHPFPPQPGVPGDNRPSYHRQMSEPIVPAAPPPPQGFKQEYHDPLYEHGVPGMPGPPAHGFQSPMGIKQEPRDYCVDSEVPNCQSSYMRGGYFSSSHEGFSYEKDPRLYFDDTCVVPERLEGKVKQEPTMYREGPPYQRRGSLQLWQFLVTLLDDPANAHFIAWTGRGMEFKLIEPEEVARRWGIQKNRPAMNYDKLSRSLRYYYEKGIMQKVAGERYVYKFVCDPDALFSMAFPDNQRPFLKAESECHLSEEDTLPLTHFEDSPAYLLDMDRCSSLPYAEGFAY
# CRX, sequence (O43186 whole entry): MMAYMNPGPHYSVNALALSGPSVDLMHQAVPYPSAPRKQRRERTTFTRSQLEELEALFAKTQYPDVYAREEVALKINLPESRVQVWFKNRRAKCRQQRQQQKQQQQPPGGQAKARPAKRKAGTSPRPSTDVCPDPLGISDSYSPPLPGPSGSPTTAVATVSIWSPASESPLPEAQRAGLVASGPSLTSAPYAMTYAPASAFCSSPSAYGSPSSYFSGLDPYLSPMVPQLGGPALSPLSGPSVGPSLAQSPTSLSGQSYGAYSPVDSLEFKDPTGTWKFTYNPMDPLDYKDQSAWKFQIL
# ETV1, sequence (P50549 whole entry): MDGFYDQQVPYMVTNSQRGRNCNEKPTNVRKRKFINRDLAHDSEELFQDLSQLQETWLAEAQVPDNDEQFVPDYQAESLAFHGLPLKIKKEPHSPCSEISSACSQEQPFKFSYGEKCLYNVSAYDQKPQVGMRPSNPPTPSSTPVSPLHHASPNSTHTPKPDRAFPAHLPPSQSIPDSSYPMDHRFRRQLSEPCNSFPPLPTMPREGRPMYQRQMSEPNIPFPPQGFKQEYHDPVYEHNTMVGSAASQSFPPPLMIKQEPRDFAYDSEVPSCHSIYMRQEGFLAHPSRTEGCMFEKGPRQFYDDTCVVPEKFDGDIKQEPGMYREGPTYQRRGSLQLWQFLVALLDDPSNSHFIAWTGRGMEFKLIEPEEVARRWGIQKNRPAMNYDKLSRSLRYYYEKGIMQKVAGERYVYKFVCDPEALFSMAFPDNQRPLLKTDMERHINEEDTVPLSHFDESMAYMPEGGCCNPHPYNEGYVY
# ELF1, sequence (P32519 whole entry): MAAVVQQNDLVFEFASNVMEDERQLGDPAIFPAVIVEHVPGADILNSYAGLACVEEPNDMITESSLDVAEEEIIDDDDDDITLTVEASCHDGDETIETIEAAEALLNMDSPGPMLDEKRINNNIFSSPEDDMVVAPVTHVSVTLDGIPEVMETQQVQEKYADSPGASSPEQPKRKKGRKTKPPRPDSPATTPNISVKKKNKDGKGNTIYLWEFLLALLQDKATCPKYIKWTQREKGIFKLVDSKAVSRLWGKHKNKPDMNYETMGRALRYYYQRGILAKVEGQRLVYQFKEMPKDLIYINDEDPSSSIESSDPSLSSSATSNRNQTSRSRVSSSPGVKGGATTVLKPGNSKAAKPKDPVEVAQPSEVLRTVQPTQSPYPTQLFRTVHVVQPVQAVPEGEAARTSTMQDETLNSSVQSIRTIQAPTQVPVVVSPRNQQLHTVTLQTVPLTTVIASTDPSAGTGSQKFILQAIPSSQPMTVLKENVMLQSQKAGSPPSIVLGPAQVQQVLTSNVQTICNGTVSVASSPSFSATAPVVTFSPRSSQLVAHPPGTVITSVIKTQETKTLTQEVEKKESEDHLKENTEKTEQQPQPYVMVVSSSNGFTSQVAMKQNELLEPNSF
# HSF1, sequence (Q00613 whole entry): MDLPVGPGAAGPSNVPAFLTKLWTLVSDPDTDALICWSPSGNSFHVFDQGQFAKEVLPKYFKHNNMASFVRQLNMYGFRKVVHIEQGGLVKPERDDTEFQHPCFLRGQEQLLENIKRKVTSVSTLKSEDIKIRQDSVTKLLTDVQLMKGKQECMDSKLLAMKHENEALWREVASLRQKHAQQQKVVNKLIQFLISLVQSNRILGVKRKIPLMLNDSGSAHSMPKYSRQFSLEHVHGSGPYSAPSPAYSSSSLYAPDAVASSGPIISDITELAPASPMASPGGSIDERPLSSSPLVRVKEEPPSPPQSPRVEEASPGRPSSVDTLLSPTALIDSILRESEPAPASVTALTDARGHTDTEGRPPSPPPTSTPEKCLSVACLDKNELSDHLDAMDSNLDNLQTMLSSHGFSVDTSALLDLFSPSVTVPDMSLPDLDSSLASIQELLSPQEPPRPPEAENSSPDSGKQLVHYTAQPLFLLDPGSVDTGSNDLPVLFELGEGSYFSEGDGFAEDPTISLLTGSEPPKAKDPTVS
Sequence,binding signal (FLI1),binding signal (ELK1),binding signal (GABPA),binding signal (ERG),binding signal (ELF1),binding signal (EHF),binding signal (SPI1),binding signal (SPIB),binding signal (FEV),binding signal (ETV5),binding signal (HSF1),binding signal (SPIC),binding signal (ELF4),binding signal (ELK4),binding signal (ETV2),binding signal (ELF3),binding signal (CRX),binding signal (ETV1)
TCAATT,"1.09 fold enrichment (6-mer frequency, TF over GST control)","1.06 fold enrichment (6-mer frequency, TF over GST control)","1.19 fold enrichment (6-mer frequency, TF over GST control)","1.16 fold enrichment (6-mer frequency, TF over GST control)","1.16 fold enrichment (6-mer frequency, TF over GST control)","1.12 fold enrichment (6-mer frequency, TF over GST control)","1.18 fold enrichment (6-mer frequency, TF over GST control)","1.29 fold enrichment (6-mer frequency, TF over GST control)","1.16 fold enrichment (6-mer frequency, TF over GST control)","1.21 fold enrichment (6-mer frequency, TF over GST control)","1.1 fold enrichment (6-mer frequency, TF over GST control)","1.14 fold enrichment (6-mer frequency, TF over GST control)","1.18 fold enrichment (6-mer frequency, TF over GST control)","1.08 fold enrichment (6-mer frequency, TF over GST control)","1.24 fold enrichment (6-mer frequency, TF over GST control)","1.12 fold enrichment (6-mer frequency, TF over GST control)","1.17 fold enrichment (6-mer frequency, TF over GST control)","1.14 fold enrichment (6-mer frequency, TF over GST control)"
CCGAAA,"1.25 fold enrichment (6-mer frequency, TF over GST control)","1.23 fold enrichment (6-mer frequency, TF over GST control)","1.33 fold enrichment (6-mer frequency, TF over GST control)","1.2 fold enrichment (6-mer frequency, TF over GST control)","1.25 fold enrichment (6-mer frequency, TF over GST control)","1.22 fold enrichment (6-mer frequency, TF over GST control)","1.21 fold enrichment (6-mer frequency, TF over GST control)","1.26 fold enrichment (6-mer frequency, TF over GST control)","1.17 fold enrichment (6-mer frequency, TF over GST control)","1.25 fold enrichment (6-mer frequency, TF over GST control)","1.73 fold enrichment (6-mer frequency, TF over GST control)","1.31 fold enrichment (6-mer frequency, TF over GST control)","1.2 fold enrichment (6-mer frequency, TF over GST control)","1.14 fold enrichment (6-mer frequency, TF over GST control)","1.27 fold enrichment (6-mer frequency, TF over GST control)","1.17 fold enrichment (6-mer frequency, TF over GST control)","1.28 fold enrichment (6-mer frequency, TF over GST control)","1.23 fold enrichment (6-mer frequency, TF over GST control)"
